Here are results for 153 variants from a collection of fitness landscapes (doi:10.1126/science.1257360).

B1: PhoQ; a variant is named by its letters at X, in order, P23837 (parent)
chain: MKKLLRLFFPLSLRVRFLLATAAVVLVLSLAYGMVALIGYSVSFDKTTFRLLRGESNLFYTLAKWENNKLHVELPENIDKQSPTMTLIYDENGQLLWAQRDVPWLMKMIQPDWLKSNGFHEIEADVNDTSLLLSGDHSIQQQLQEVREDDDDAEMTHSVAVNVYPATSRMPKLTIVVVDTIPVELKSSYMVWSWFIYVLSANLLLVIPLLWVAAWWSLRPIEALAKEVRELEEHNRELLNPATTRELTSLVRNLNRLLKSERERYDKYRTTLTDLTHSLKTPLXXLQXXLRSLRSEKMSVSDAEPVMLEQISRISQQIGYYLHRASMRGGTLLSRELHPVAPLLDNLTSALNKVYQRKGVNISLDISPEISFVGEQNDFVEVMGNVLDNACKYCLEFVEISARQTDEHLYIVVEDDGPGIPLSKREVIFDRGQRVDTLRPGQGVGLAVAREITEQYEGKIVAGESMLGGARMEVIFGRQHSAPKDE

In all, about 140,000 sequences were measured (“enrichment ratio after two sorts for PhoP signalling”: median about 0, highest 2% from about 11 on). For the sample, the highest values were picked, then their nearest neighbours and some sequences at random. Where only a bound is given, the exact number is not on record here.

This experiment covers variants of B1. As to the kind of experiment: enrichment ratio after two sorts for PhoP signalling (ratio (wild type AVST 3.29)); higher = more functional. The conditions noted are these: with PhoP (E. coli).
EAAP: the enrichment ratio was not above 0.25.
With LSEF, the enrichment ratio is not above 0.25.
Then DGFG, with not above 0.25; and EQRH, with not above 0.25; and KHEV, with not above 0.25.
In the case of INFP, the enrichment ratio was not above 0.25.
With TDLE, the enrichment ratio was not above 0.25.
The value for NRFY was not above 0.25; that for VSYR was not above 0.25; that for PTNE was not above 0.25.
The value for FSIC was not above 0.25; that for PHTQ was not above 0.25; that for QGAL was 15.6.
Take QAAL: the enrichment ratio was determined as 3.3.
Then FFAL, with not above 0.25; and LMWN, with not above 0.25; and HINH, with not above 0.25.
In the case of KPLN, the enrichment ratio was not above 0.25.
The value for TSLN was 16.9; that for TSLA was 16.6; that for KSLS was not above 0.25.
The value for FSLS was 9.54.
As for KSLA, the enrichment ratio is not above 0.25.
Consider NSLN, for which the enrichment ratio was not above 0.25.
Consider TSWI, for which the enrichment ratio turned out to be 3.63.
The value for KSLT was not above 0.25; that for FSLT was 7.83.
Then KSLN, with not above 0.25; and TSLS, with 15.9; and TSLT, with 13.3.
The value for YNRN was not above 0.25; that for VLSY was 0.334; that for DDLI was not above 0.25.
As for ARIV, the enrichment ratio is not above 0.25.
On to HMEL, for which the enrichment ratio was not above 0.25.
For PRTC, the enrichment ratio was not above 0.25.
Then INYQ, with not above 0.25; and ICWY, with not above 0.25; and RSTG, with not above 0.25.
Consider YLPW, for which the enrichment ratio is not above 0.25.
Then WEVD, with not above 0.25.
As for ANLP, the enrichment ratio was not above 0.25.
Then GSLM, with 20.9; and GSLF, with 11.4; and GSFM, with not above 0.25.
For the variant GNLF, the enrichment ratio is 6.83.
Regarding TPLF, the enrichment ratio was not above 0.25.
Regarding GSGM, the enrichment ratio came to 8.45.
Then KGAD, with not above 0.25; and MQRI, with not above 0.25.
Then EYAR, with not above 0.25; and AEEG, with not above 0.25; and AEMG, with 14.3.
Regarding AEHG, the enrichment ratio was not above 0.25.
Turning to AEMF, the enrichment ratio was not above 0.25.
The value for AEMT was 5.41; that for AEMS was 31; that for AIYG was 0.334.
Then ADYG, with not above 0.25; and AEYG, with 36.3.
Then AEIG, with 21.9.
In the case of AEGG, the enrichment ratio is not above 0.25.
The value for QPAL was not above 0.25; that for QTTM was not above 0.25; that for SAVI was 3.04.
Then NWIW, with not above 0.25; and RGNN, with not above 0.25; and GTDL, with not above 0.25.
Consider AEGA, for which the enrichment ratio was 11.
Regarding AGMA, the enrichment ratio was determined as 5.7.
For the variant AEMA, the enrichment ratio was 25.6.
The value for IMTE was not above 0.25; that for PMNV was not above 0.25.
The value for YHPY was not above 0.25; that for TNGH was 7.13.
Then TASI, with 12.5; and TATS, with 19.8; and QASI, with 12.8.
Regarding NASS, the enrichment ratio was not above 0.25.
Consider KASS, for which the enrichment ratio is 1.62.
Then KASI, with not above 0.25.
The value for TASK was 0.795.
The value for QRSI was not above 0.25.
For the variant TATH, the enrichment ratio is 3.27.
Then NASI, with not above 0.25.
The value for TASS was 13.4; that for TATC was 7.1.
The value for MVMH was not above 0.25.
Regarding DHNH, the enrichment ratio was not above 0.25.
Regarding KATG, the enrichment ratio is not above 0.25.
For TASC, the enrichment ratio is 12.7.
The value for KASC was not above 0.25; that for NATG was not above 0.25.
Turning to NASC, the enrichment ratio is not above 0.25.
Then TATG, with 18; and FSNY, with not above 0.25; and TWVT, with not above 0.25.
For the variant GNIG, the enrichment ratio turned out to be 1.98.
For the variant GCIG, the enrichment ratio amounted to 12.8.
Regarding GYIG, the enrichment ratio was not above 0.25.
On to GQIV, for which the enrichment ratio amounted to 0.651.
GCCI: the enrichment ratio came to 5.84.
The value for GCGG was not above 0.25.
The value for GTIG was 1.96; that for QCCG was not above 0.25; that for GCCG was 18.1.
Then GQIG, with 23.8; and GCVG, with not above 0.25.
Take GCMG: the enrichment ratio amounted to 16.9.
The value for LGAY was not above 0.25.
As for SVEV, the enrichment ratio is not above 0.25.
Turning to YSQV, the enrichment ratio is not above 0.25.
KMDL: the enrichment ratio is not above 0.25.
Then NRSD, with not above 0.25.
The value for TNRT was not above 0.25; that for FPTD was not above 0.25.
For IEAY, the enrichment ratio was not above 0.25.
As for AVEL, the enrichment ratio was not above 0.25.
Take AHTL: the enrichment ratio is 6.56.
Then AMTL, with 4.39; and AVTL, with 12.5; and AETL, with 15.1.
Then AITL, with 24.3.
The value for AVWL was not above 0.25.
Turning to HKTL, the enrichment ratio was not above 0.25.
The value for TKTL was 16; that for MKTL was not above 0.25; that for MHYL was not above 0.25.
ALHS: the enrichment ratio was not above 0.25.
Then THYA, with not above 0.25.
As for TPED, the enrichment ratio was not above 0.25.
Then WDQY, with not above 0.25.
With IFCF, the enrichment ratio was not above 0.25.
Turning to AKTL, the enrichment ratio was determined as 12.5.
Then AWTL, with not above 0.25; and KLTL, with not above 0.25.
Then VRTL, with not above 0.25; and LLTL, with not above 0.25; and ANTL, with 12.9.
Regarding ASTL, the enrichment ratio was 20.2.
The value for KKTL was not above 0.25; that for ALTL was 15.2.
Then ASEL, with 3.67; and ADTL, with not above 0.25; and LLVY, with not above 0.25.
As for YYRY, the enrichment ratio was not above 0.25.
For RSKL, the enrichment ratio was not above 0.25.
On to EIAA, for which the enrichment ratio was not above 0.25.
For the variant SNVV, the enrichment ratio was determined as 7.87.
With ACTL, the enrichment ratio was found to be 15.2.
ACTK: the enrichment ratio came out at 4.69.
Then AGAW, with not above 0.25.
The value for PHQA was not above 0.25.
